# Screens from PubChem.
# pAkt inh = blocks phosphorylation of Akt | Neuro2A IGF-stimulated pAkt S473 HTRF, 20 min; hits give low values | activity change, % for hits at 50 µM | 0.32% of 360,000 active | AID 651550; in the data active means activity change below about -80%; inconclusive means mostly about -51% to -80%; further: on the % scale 0 is the no-effect control and ±100 the full control effect
#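 Neuro2A cells (4,500/well, DMEM with 0.5% FBS) were treated with compound at a single 50 µM final concentration, stimulated with 6 nM IGF for 20 min at 37 °C, and lysed. Phospho-Akt Ser473 was read by HTRF as 665/615 ratio ×10^4.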
# RGS4 inhibitor = inhibitors of human regulator of G protein signaling 4; P49798; Transcreener GDP fluorescence polarization, RGS4-accelerated GTP hydrolysis; Potency, µM (series often up to 114 µM), for inactives: top-dose activity change, negative = inhibition, most hits filed as inhibitors; 0.039% of 390,000 active; AID 504845; active means well fitted inhibition curve with a large enough effect; inconclusive means small, poorly fitted or top-dose-only effect; inactive means no such curve, though single readings can be large or run the other way; further: potency means the concentration at half of the fitted maximal effect; on the % scale 0 is the no-effect control and ±100 the full control effect; nearly all actives have a fitted effect of over 75% in size
# Target sequence (P49798 whole entry, looked up): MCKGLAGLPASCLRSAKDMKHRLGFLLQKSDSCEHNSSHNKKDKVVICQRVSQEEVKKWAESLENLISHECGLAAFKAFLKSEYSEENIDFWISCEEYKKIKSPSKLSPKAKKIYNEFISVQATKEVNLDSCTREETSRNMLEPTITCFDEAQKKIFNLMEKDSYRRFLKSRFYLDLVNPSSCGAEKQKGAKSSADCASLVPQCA
#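 MLSMR compounds (23 nl, pin-transferred) preincubated 10 min at room temperature with a 500nM (2x) first reagent, then RGS4 at 900nM (2x) plus Transcreener GDP mix added; fluorescence polarization (620/688 nm) read before and after 90 min at 30 °C.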
# D3 ag = activates the human D3 dopamine receptor | 0.58% of 410,000 active | D3R DiscoveRx beta-arrestin cells, luminescence, 90 min | max activation, % | AID 652048 | P35462; in the data active means max activation above about 30%; further: 0% is about no effect
# Target sequence (P35462 whole entry, looked up): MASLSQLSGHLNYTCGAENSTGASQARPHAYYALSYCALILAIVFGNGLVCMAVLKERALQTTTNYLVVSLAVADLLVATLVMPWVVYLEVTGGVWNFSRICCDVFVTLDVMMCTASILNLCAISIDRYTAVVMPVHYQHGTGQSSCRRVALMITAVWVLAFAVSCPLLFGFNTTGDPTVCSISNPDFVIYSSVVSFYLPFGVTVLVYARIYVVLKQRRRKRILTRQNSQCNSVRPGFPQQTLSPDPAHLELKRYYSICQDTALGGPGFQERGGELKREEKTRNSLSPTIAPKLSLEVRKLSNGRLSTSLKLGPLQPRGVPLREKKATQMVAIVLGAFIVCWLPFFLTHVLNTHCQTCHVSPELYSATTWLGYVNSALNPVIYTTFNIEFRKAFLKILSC
#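 Agonist mode: compounds and dopamine controls were applied to plated cells for 90 min at 37 degrees C after an overnight attachment at 1500 cells/well. Luminescent read-out followed 30 - 60 minutes at room temperature with DiscoveRx detection reagent.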
# LDHA block = blocks human lactate dehydrogenase A | activity change, % (values are at about 110 or 230 µM) | purified LDHA, NADH/diaphorase-resazurin fluorescence; hits give low values | P00338 | 0.15% of 480,000 active; in the data active means activity change below about -30%; inconclusive means mostly about -25% to -30%;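 further: plate controls were DMSO wells for no effect and wells without enzyme for full effect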
#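 Enzyme activity of human lactate dehydrogenase 5 (2 nM; 0.06 mM NADH, 0.2 mM pyruvate, 5 min, RT) is measured via a resazurin/diaphorase fluorescence readout of residual NADH.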
# DRD3 antagonist = blocks the human D3 dopamine receptor. P35462. D3R cells, DiscoveRx beta-arrestin luminescence, antagonist mode; hits give low values. max response, negative = inhibition, %. 2.5% of 360,000 active. AID 652054; in the data active means max response below about -50%; inconclusive means no clear call, values can overlap the other calls; further: on the % scale 0 is the no-effect control and ±100 the full control effect
#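 Cells expressing the human receptor were seeded at 1500 cells/well, incubated overnight at 37 degrees C in 5% CO2, then exposed to library compounds with dopamine controls for 90 minutes at 37 degrees C before luminescent detection.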
# PI4K2A inh = blocks human PI4K2A kinase activity; Q9BTU6; purified PI4K2A, ADP-Glo luminescence, 1 h; hits give low values; activity change, negative = inhibition, % at 76.9 µM; 0.13% of 420,000 active; AID 1346378; in the data active means activity change below about -50%; inconclusive means mostly about -30% to -49%;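 further: -100% = wells without enzyme as full effect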
#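 PI4K2A activity was measured by ADP-Glo luminescence: enzyme (4 ug/mL stock) and phosphatidylinositol (1.2 mM stock) in Tris pH 7.5/MgCl2/EGTA/Triton X-100 buffer were reacted with ATP (300 microM stock) for one hour at ambient temperature.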
# Active calls of the source: *; i = inactive; ? = inconclusive; · = not tested or not shown; ! = not active in a repeat; [ ] = dose if it differs, or a comment. Compounds with a hit are over-represented: about 2.8% of the library has one in this group of screens.
SMILES,pAkt inh,RGS4 inhibitor,D3 ag,LDHA block,DRD3 antagonist,PI4K2A inh
CC(C)Cc1nc(NCCO)c(C#N)c2c1CCCC2,·,·,·,-4,·,·
Cc1cc(C)n(-c2nc(Nc3ccccc3)nc(-n3nc(C)cc3C)n2)n1,i,12%,4,-9,1,-1
O=C(Nc1nc2c(s1)CCCC2)c1ccc(Br)s1,·,8%,-26,2,-67*,-8
COc1ccc(C2=Nc3ccc(Br)cc3C(c3ccccc3)N2CC(=O)NN)cc1 (centres undefined),i,4%,-16,-8,-93*,-4
Cc1cccc(C)c1N(CC(=O)N1CCN(C)CC1)S(C)(=O)=O,i,-27%,4,-3,-79*,11
CSc1ccccc1NC(=O)c1ccc(CSc2ccccc2)cc1,·,·,·,8,·,·
O=C(CCN1C(=O)c2ccccc2C1=O)NC1=NCCS1,-112%*,-20%,-6,0,?,1
O=C(CN1CCN(c2ncc(C(F)(F)F)cc2Cl)CC1)N1CCN(c2ncc(C(F)(F)F)cc2Cl)CC1,i,26%,0,2,-61*,-1
CC(C)C(NC(=O)CSc1cc(Cl)ccc1Cl)c1ccc2c(c1)OCCCO2 (centres undefined),·,·,·,5,·,·
O=C(Nc1nc2ccccc2n1Cc1ccc(Cl)cc1)c1ccco1,·,20%,-2,-10,-60*,0
CCOc1ccccc1NC(=O)c1ccc(-n2cncn2)nc1,i,-3%[56.9 µM],4,-2,3,-2
COC(=O)c1ccccc1-c1ccc(/C=N/NC(=O)c2cc3ccccc3o2)o1,i,-8%,-9,1,-10,2
C1CCN(CCCNC2C3CC4CC(C3)CC2C4)C1 (centres undefined),i,-17%,-6,1,-53*,1
Cc1ccc(S(=O)(=O)Nc2ccc(N3CCN(C)CC3)nc2)cc1,i,-12%,-16,1,-59*,8
COc1ccccc1N1CCN(CC(O)COc2cccc3ccccc23)CC1 (centres undefined),i,?,-74,-2,-99*,0
O=C(COc1ccc(Br)cc1)Nc1ccc(C(=O)Nc2ccccc2C(=O)O)cc1,i,5%,3,-32*,18,-5
Cn1c(Oc2ccc3cc(Br)ccc3c2)c(C#N)c(=O)n(C)c1=O,·,·,·,-2,·,·
Cc1cccc(Cn2cc(/C=C/[N+](=O)[O-])c3ccccc32)c1,i,?,-2,5,-24,26
Cc1ccc(C(O)c2ncc(-c3ccc4ccccc4c3)[nH]2)cc1 (centres undefined),i,·,-15,-5,0,-1
c1ccc(N=Nc2ccc(C3=NCCO3)cc2)cc1,i,·,-3,0,-2,-51*
Cn1c(CNC2CCCCC2)c(C#N)c2ccccc21,i,32%,-6,-1,-77*,3
CC1CCC/C=C/C(=O)c2c(O)cc(O)cc2CC(=O)O1 (centres undefined),i,-5%,-51,9,-89*,?
O=c1cc(CN2CCN(Cc3ccccc3)CC2)c2cc3c(cc2o1)CCC3,i,-32%,-39,0,-62*,1
Cc1occc1C(=O)NC(C)c1cccc(Br)c1 (centres undefined),·,·,·,2,·,·
CN(CC(=O)Nc1ccc(F)cc1)C(=O)CCc1nc2ccccc2c(=O)[nH]1,i,-34%,-16,2,-54*,0
SMILES,pAkt inh,RGS4 inhibitor,D3 ag,LDHA block,DRD3 antagonist,PI4K2A inh
CCN(CC)S(=O)(=O)c1cc([N+](=O)[O-])ccc1NNC(=O)Nc1ccc(F)cc1,·,-5%,-1,0,-72*,-2
COc1cc(-c2nnc(-c3ccncc3)o2)ccc1OCc1ccccc1,i,-13%,81*,-7,49,2
O=c1ccn([C@@H]2O[C@H](CNCC3=Cc4cc(O)ccc4OC3)[C@@H](O)[C@H]2O)c(=O)[nH]1,i,-1%,55*,6,47,-4
CC1(C)Oc2ccc(C(=O)NC3CCCC3)cc2N(CC(=O)NC2CCCC2)C1=O,i,-11%,-5,-13,-76*,-3
O=C(CCCCn1c(=O)c2ccccc2n(Cc2ccc(F)cc2)c1=O)NCc1ccco1,-99%*,-4%,-3,-11,3,0
CCCCC/C=C/C1=CC(=O)C[C@H](c2ccc3c(c2)OCO3)C1,i,-13%,51*,3,-1,-5
COc1ccc(C(=O)c2c[nH]c(C(=O)NCc3cccnc3)c2)cc1,i,8%,-13,-4,2,0
COc1cccc(/C=N/Nc2nccnc2Cl)c1O,i,11%,-1,13,-2,-60*
CCN1CCN(c2cc(N3CCc4ccccc4C3)c(F)cc2[N+](=O)[O-])CC1,i,6%,-29,-2,-79*,5
COc1cc(CNCc2ccc(SC)cc2)cc(OC)c1,i,10%,-11,-31*,-13,0
O=[N+]([O-])c1ccc(/C=N/N=C/c2ccc([N+](=O)[O-])o2)o1,i,12%,-35,13,-81*,-1
Nc1ccc(C(=O)N/N=C\c2cc(N=Nc3cccc4ccccc34)ccc2O)cc1,i,-28%,-3,-9,-95*,1
c1ccc(CNc2nc(Nc3ccccc3)nc3ccccc23)cc1,·,·,·,2,·,·
COc1ccc([C@H]2CC(=O)C=C(c3ccc4ccccc4c3)C2)cc1OC,i,18%,42*,-10,38,-1
CCC(C)(C)NC(=O)c1cc2cc(Br)ccc2oc1=O,·,·,·,-6,·,·
CCn1c(CCc2nc3ccccc3[nH]2)n[nH]c1=S,i,-5%,4,-8,-8,5
CCOC(=O)CCNCC1COc2ccccc2O1 (centres undefined),i,2%[11.4 µM],3,-5,?,4
NC(=O)c1c(N)[nH]c(C(=O)c2ccccc2)c1-c1ccccc1Br,i,·,-6,9,-52*,2
COc1ccc(C(=O)Nc2nc(-c3ccc(Br)s3)ns2)cc1,·,·,·,-30*,·,·
CCOC(=O)c1c(NC(=O)Cn2nnc3ccccc32)sc2c1CCC(C)C2 (centres undefined),i,-24%,33*,1,-8,8
Cc1ccc2c(c1)cc(C(=O)NCCOc1ccc(Cl)cc1)n2C,·,·,·,2,·,·
O=C(Nc1ccc(F)cc1)Nc1ccc([N+](=O)[O-])cn1,i,14%,-4,-8,-11,4
Cc1cc(C)c(C(=O)C(C)Oc2ccc(C#N)cc2)cc1C (centres undefined),·,·,·,4,·,·
Clc1ccc2nc(-c3cccc(SC4CCCCC4)c3)c(NCc3ccccc3)n2c1,i,-19%,12,1,11,1
O=S(=O)(NNc1ncc(C(F)(F)F)cc1Cl)c1ccc(F)cc1F,i,-10%,2,8,1,-1
